PABP FP inh: PABP poly(A) RNA binding inhibitors, primary screen, biochemical, fluorescence polarization, uHTS; AID 2014, 2009; calls only at 35 µM; 1% of 290,000 active; Polyadenylate-binding protein 1 (Homo sapiens), P11940;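 also: calls also rest on retests at 20 µM and on dose response follow-up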
PABP1 MLLE inh: inhibitors of PABP1 MLLE–PAM2 peptide binding, primary screen, biochemical, fluorescence polarization, FITC-PAM2, GST-MLLE; 0.36% of 360,000 active; AID 588489, 2011; inhibition, % at 20 µM; in the data active = inhibition above about 35%, passing the limit was not always enough
A3G deaminase: APOBEC3G DNA deaminase inhibitors, primary screen, biochemical, fluorescence, single-stranded DNA substrate, uHTS; recombinant A3G, ssDNA deamination FAM/TAMRA fluorescence; inhibition, % at 20 µM; 0.28% of 330,000 active;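 active = inhibition of at least 40% at 20 µM, with no more than 30% in the related APOBEC3A deaminase screen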
A3A deaminase: APOBEC3A ssDNA deaminase inhibitors, primary screen, selectivity assay for APOBEC3G inhibitor project, biochemical, FAM/TAMRA oligo cleavage fluorescence | DNA dC->dU-editing enzyme APOBEC-3A (Homo sapiens), P31941 | recombinant A3A, FAM/TAMRA ssDNA deamination fluorescence | inhibition, % at 20 µM | 0.41% of 330,000 active | AID 493011, 2011;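 active = at least 40% inhibition at 20 µM here, with at most 30% in a related deaminase screen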
Target sequence (P31941 whole entry, looked up): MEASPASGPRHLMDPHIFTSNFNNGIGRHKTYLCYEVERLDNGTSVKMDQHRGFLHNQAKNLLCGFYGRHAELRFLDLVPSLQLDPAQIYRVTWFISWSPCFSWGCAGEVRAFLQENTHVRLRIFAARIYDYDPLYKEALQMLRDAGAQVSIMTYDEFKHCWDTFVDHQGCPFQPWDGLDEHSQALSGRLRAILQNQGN
PHOSPHO1 block: PubChem AID 1565; recombinant PHOSPHO1, absorbance phosphatase assay; inhibition, % at 13.3 µM; 1.1% of 290,000 active; Phosphoethanolamine/phosphocholine phosphatase (Homo sapiens), Q8TCT1; in the data active = inhibition above about 60%
eIF4H inh: human eIF4H binding inhibitors, primary screen, translation initiation inhibitor project, biochemical, uHTS, fluorescence polarization | inhibition, % at 35 µM | 0.94% of 290,000 active | Eukaryotic translation initiation factor 4H (Homo sapiens), Q15056 | eIF4H fluorescence polarization binding assay | AID 2012, 2009;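 also: calls also rest on retests at 20 µM and on dose response follow-up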
Of the large screens only hits and unclear results are named; the others gave an inactive call. Most compounds without a hit are left out; they make up all but 2.6% or so of the library. Unless noted, no rule for the calls is given here.

O=C(CNS(=O)(=O)c1ccccc1)NNC(=O)C(Cl)Cl	none
Nc1ncc(Br)cc1S(=O)(=O)NC1CCCCC1	PHOSPHO1 block 72
CC(CC(=O)NC1CCCC1)c1ccccc1 (stereo unspecified)	PABP FP inh active
Cc1ccc(-c2ccc(CCC(=O)O)o2)cc1	none
CC(C)CC(=O)Nc1nc(=S)ss1	none
CCCC(=O)Nc1nnc(S(=O)(=O)N(CC)c2ccccc2)s1	none
CC1(Cc2cc(Cl)ccc2C(F)(F)F)C(=O)Nc2cc(-c3ccccc3Cl)ccc21 (stereo unspecified)	none (no result: PABP FP inh, A3G deaminase, A3A deaminase, PHOSPHO1 block, eIF4H inh)
CC(Oc1ccc(F)cc1Br)c1nc2ccccc2c(=O)[nH]1 (stereo unspecified)	none
CC(c1ccccc1)N1CCc2[nH]c(=S)[nH]c(=O)c2C1 (stereo unspecified)	PABP1 MLLE inh 38.5
COc1ccccc1CNC(=O)c1ccc2c(=O)n3c(nc2c1)CCCCC3	PHOSPHO1 block 64.9
Cc1cc(=O)[nH]c2ccc(S(=O)(=O)N3CCOCC3)cc12	PHOSPHO1 block 72.8
CCO/N=C1\C(=O)N(c2ccccc2)c2ccccc21	none
CNCc1ccccc1Sc1cc(O)ccc1O	PABP1 MLLE inh 45
Fc1ccc(-n2c(-c3ccc4c(c3)OCO4)n[nH]c2=S)cc1Cl	none
O=C(CSc1nnc(CNC(=O)c2ccccc2)o1)NCc1ccco1	none
COc1ccc(-c2nc(SC(C)C(=O)Nc3ccc(NC(C)=O)cc3)n[nH]2)cc1 (stereo unspecified)	none (no result: PABP FP inh, PHOSPHO1 block, eIF4H inh)
COC(=O)c1ccc(-n2nnnc2SC)cc1	PHOSPHO1 block 81
CC(C)CCNC(=O)C(C)N(C(=O)c1snc(C(N)=O)c1N)c1cnc2ccccc2c1 (stereo unspecified)	PABP FP inh active
O=C(NCC(=O)N1CCCC1)c1ccc(Br)cc1	none
O=C(CCN1C(=O)C2C3C=CC(C4CC34)C2C1=O)Oc1cccc2cccnc12 (stereo unspecified)	none
CCN(CC)Cc1c(O)c(Cl)cc2c(C)cc(=O)oc12	PABP1 MLLE inh 40.8, eIF4H inh inconclusive
Cn1c(=O)[nH]c(=O)c2c1nc(SCCCO)n2CCCc1ccccc1	none
COC(=O)c1cc(S(=O)(=O)NC2CCCCC2)cn1C	none (no result: PABP FP inh, eIF4H inh)
Fc1ccc(CCN2CCN=C2Nc2ccccc2)cc1	none (no result: PABP FP inh, PHOSPHO1 block, eIF4H inh)
CC(NC(=S)NC(=O)c1cccs1)c1ccccc1 (stereo unspecified)	none (no result: PABP FP inh, PHOSPHO1 block, eIF4H inh)
O=C(NCCNS(=O)(=O)c1ccc(Cl)cc1)c1cc(OCC(F)(F)F)ccc1OCC(F)(F)F	none
Cc1cccc(NC(=S)NC(=O)c2cccs2)n1	PABP1 MLLE inh 41
CCc1ccc(C(=O)CCC(=O)Nc2ccc(OC)c(S(=O)(=O)N3CCCCC3)c2)cc1	none (no result: PABP FP inh, PHOSPHO1 block, eIF4H inh)
COc1ccc(C2Nc3cccc4cccc(c34)N2)cc1Br	eIF4H inh 62
C#CCSc1nnc(CSc2nc3ccccc3s2)n1-c1ccccc1	PHOSPHO1 block 75.7
CS(=O)(=O)C1=NSC2=NC(=O)/C(=C\c3ccc(-c4ccccc4)o3)C(=N)N21	eIF4H inh 54 (no result: PABP1 MLLE inh, A3G deaminase, A3A deaminase)
CCOC(=O)N1CCc2[nH]c3ccc(C)cc3c2C1	PABP1 MLLE inh 56.0
Cc1ccc(/C=N/NC(=O)CNC(=O)c2cccs2)cc1	PHOSPHO1 block 66
O=c1oc(-c2cccs2)nc2sc3c(c12)CCC3	none
Cc1cc(C(=O)NC2CCC(O)CC2)c(C)o1 (stereo unspecified)	none (no result: PABP FP inh, PHOSPHO1 block, eIF4H inh)
CC(=O)c1cccc(NC(=S)NC(=O)c2ccccc2Br)c1	PABP1 MLLE inh 36
COC(=O)C1=C(C)NC(=O)C1(NS(=O)(=O)c1ccc(C)cc1)C(F)(F)F (stereo unspecified)	PABP FP inh active
